Assay results published in PubChem BioAssay (NCATS).
Results filed as inconclusive are left out. Calls of active or inactive are those of the source. Calls follow the shape of the dose curve; as a rule, active = well fitted curve in the direction sought with a large enough effect; inconclusive = small, poorly fitted or top-dose-only effect, or another doubt; inactive = no such curve, though single readings can be large; an effect the other way counts as inactive or inconclusive.

What was measured:
[1] = biological target: Protein phosphatase 1D (Homo sapiens) (UniProt O15297); assay: RapidFire Mass Spectrometry qHTS Assay for Modulators of WT P53-Induced Phosphatase 1 (WIP1) (AID 1347424);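 also: amount of dephosphorylated VEPPL-S-QETFS peptide product formed by WIP1; series mostly up to about 63 µM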
How it was run: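 10 nM WIP1 + cpd, 1 h RT; + 2 uM VEPPL-pS-QETFS, 5 min RT; stop 0.5% formic acid; labelled product standard 1 uM; RapidFire MS. Buffer 50 mM Tris pH 7.5, 30 mM MgCl2, 1 mM TCEP.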

[2] = biological target: Protein phosphatase 1D (Homo sapiens) (UniProt O15297); assay: Rhodamine-PBP qHTS Assay for Modulators of WT P53-Induced Phosphatase 1 (WIP1) (AID 1347425)
How it was run: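 Read-out: Rhodamine-PBP fluorescence (ex 525/em 598 nm) for released Pi, read each minute for 11 min after adding 10 uM VEPPL-pS-QETFS; signal taken as f1 minus pre-substrate f0. Enzyme 5 nM WIP1 with 1 hr room-temperature compound preincubation.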

[3] = Primary qHTS for inhibitors of La Crosse Virus (LACV) - induced cell death in SH-SY5Y cells (AID 1508616);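 also: top concentration of the series differs between compounds; higher means more rescue of cells from virus-induced death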
How it was run: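 Protection against LACV-induced cell death is scored in SH-SY5Y cells exposed to compounds and virus (0.01 MOI) for 6 days. Data normalized to virus-infected DMSO wells and virus-free DMSO wells.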

[4] = Validation qHTS assay for inhibitors of Activation Induced Cytidine Deaminase (AID): UDG Counterscreen signal (AID 1347427)
How it was run: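 Counterscreen read of UDG activity (2 U/mL, 4/3x) in the FRET deamination format with AID (1 uM, 4/3x), DJC20/DJC23 substrates (250 nM, 4x), 4 h at room temperature. NaOH stop, fluorescence at 560 ex/665 em.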

[5] = biological target: Single-stranded DNA cytosine deaminase (Homo sapiens) (UniProt Q9GZX7); assay: Validation qHTS assay for inhibitors of Activation Induced Cytidine Deaminase (AID): AID signal (AID 1347429)
How it was run: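 Fluorescence at 540 nm excitation and 590 nm emission reports ssDNA cytosine deamination by AID, with UDG in the same well. Compound-treated reactions ran 4 hr at room temperature with DJC20/DJC23 substrate, followed by 30 min NaOH treatment.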

[6] = biological target: Calcium and integrin-binding protein 1 (Homo sapiens) (UniProt Q99828); assay: Validation qHTS for Identification of Calcium Integrin Binding protein 1 (CIB1) Competitor (AID 1508618)
How it was run: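 CIB1-GST (1 uM final) in 5 mM HEPES pH 7.4, 125 mM NaCl, 5 mM CaCl2, 0.01% Tween20 was preincubated 15 min at room temperature with compound (up to 114 uM), then FITC-alphaIIb peptide (100 nM) added for 15 min; fluorescence polarization read.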

[7] = biological target: Calcium and integrin-binding protein 1 (Homo sapiens) (UniProt Q99828); assay: Primary qHTS for Identification of Calcium Integrin Binding Protein 1 (CIB1) Competitor (AID 1508620);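 also: GST tagged CIB1 binding a fluorescein labelled alphaIIb integrin peptide tracer; top concentration of the series differs between compounds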
How it was run: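 CIB1-GST (1 uM final) and compound incubated 15 min at room temperature before adding FITC-alphaIIb peptide tracer (100 nM final). Competition for binding read by fluorescence polarization (ex 480, em 540) after another 15 min at room temperature.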

[8] = Counterscreen qHTS for small molecule stabilizers of the endoplasmic reticulum resident proteome: GLuc-NoTag assay (AID 1508627);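 also: SH-SY5Y cells given compound then 100 nM thapsigargin to empty ER calcium; series mostly up to about 76 µM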
How it was run: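 Luminescence of Gaussia luciferase secreted into the medium (coelenterazine, 0.07x final, unlysed cells) was the read-out. Human SH-SY5Y neuroblastoma cells constitutively secreting untagged GLuc received compound for 19 h, then 100 nM thapsigargin for 4 h.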

Measured: Potency

Chain of Calcium and integrin-binding protein 1 (Homo sapiens) (Q99828 whole entry, looked up): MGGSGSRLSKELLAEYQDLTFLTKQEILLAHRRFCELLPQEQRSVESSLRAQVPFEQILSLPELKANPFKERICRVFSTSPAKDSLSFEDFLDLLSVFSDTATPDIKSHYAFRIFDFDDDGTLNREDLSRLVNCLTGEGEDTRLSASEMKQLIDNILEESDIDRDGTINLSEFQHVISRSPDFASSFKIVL
Chain of Protein phosphatase 1D (Homo sapiens) (O15297 whole entry, looked up): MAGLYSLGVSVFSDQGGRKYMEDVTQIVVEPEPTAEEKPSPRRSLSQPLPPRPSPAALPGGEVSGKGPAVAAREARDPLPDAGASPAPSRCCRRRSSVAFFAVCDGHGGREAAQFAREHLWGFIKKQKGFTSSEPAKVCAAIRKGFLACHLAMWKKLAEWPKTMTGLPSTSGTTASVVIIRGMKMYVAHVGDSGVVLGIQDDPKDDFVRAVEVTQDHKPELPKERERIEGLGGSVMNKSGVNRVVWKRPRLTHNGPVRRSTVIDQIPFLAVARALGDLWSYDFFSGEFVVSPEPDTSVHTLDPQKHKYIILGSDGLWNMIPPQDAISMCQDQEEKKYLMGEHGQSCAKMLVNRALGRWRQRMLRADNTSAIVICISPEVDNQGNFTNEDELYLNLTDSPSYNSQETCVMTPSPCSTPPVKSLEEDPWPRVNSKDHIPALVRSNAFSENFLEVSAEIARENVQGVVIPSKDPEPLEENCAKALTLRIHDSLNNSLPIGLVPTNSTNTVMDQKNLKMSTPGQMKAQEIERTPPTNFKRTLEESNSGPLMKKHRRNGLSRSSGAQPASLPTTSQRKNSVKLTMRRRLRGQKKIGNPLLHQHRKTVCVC
Chain of Single-stranded DNA cytosine deaminase (Homo sapiens) (Q9GZX7 whole entry, looked up): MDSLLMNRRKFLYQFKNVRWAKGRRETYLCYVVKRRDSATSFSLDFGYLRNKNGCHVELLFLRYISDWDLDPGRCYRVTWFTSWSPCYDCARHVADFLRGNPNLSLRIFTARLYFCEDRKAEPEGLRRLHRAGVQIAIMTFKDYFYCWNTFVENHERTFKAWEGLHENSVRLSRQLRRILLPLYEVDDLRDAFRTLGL

CC(O)C(=O)O (configuration not stated)
inactive: [1] | [2] | [3]

O=C(CCCN1CCC(O)(c2ccc(Br)cc2)CC1)c1ccc(F)cc1
inactive: [1] | [2] | [3]

CNCC[C@@H](Oc1ccccc1C)c1ccccc1
inactive: [1] | [2] | [3]

CC(C)(C)CC(C)(C)c1ccc(OCCOCC[N+](C)(C)Cc2ccccc2)cc1
inactive: [1] | [2] | [3]

Oc1ccc(O)cc1
inactive: all assays above

COc1cccc2c1C(=O)c1c(O)c3c(c(O)c1C2=O)C[C@@](O)(C(=O)CO)C[C@@H]3O[C@H]1C[C@H](N)[C@H](O)[C@H](C)O1
inactive: [1]

C=C(CC)C(=O)c1ccc(OCC(=O)O)c(Cl)c1Cl
inactive: [1] | [2]

OC[C@H]1O[C@H](O[C@]2(CCl)O[C@H](CCl)[C@@H](O)[C@@H]2O)[C@H](O)[C@@H](O)[C@H]1Cl
inactive: [1] | [2] | [3]

C#C[C@]1(OC(C)=O)CC[C@H]2[C@@H]3CCC4=C[C@@H](OC(C)=O)CC[C@@H]4[C@H]3CC[C@@]21C
inactive: [1] | [2] | [3]

C[C@]12CC[C@@H]3c4ccc(O)cc4CC[C@H]3[C@@H]1C[C@@H](O)[C@@H]2O
inactive: [1] | [2] | [3]

Cc1ccc(C(=O)C(C)CN2CCCCC2)cc1 (configuration not stated)
inactive: [1] | [2] | [3]

Cc1ccc(O)c2ncccc12
inactive: [1] | [2] | [3]

N[C@@H](CCC(=O)N[C@@H](CS)C(=O)NCC(=O)O)C(=O)O
inactive: [1] | [2] | [3]

CCCN1CCCC[C@H]1C(=O)Nc1c(C)cccc1C
inactive: [1] | [2] | [3]

CC(C)(CO)[C@@H](O)C(=O)NCCCO
inactive: [1] | [2] | [3]

CN1CCN(CCCN2c3ccccc3Sc3ccc(S(=O)(=O)N(C)C)cc32)CC1
inactive: [1] | [2] | [3]

CCN1CCC[C@H]1CNC(=O)c1c(OC)ccc(Br)c1OC
inactive: [1] | [2] | [3]

C[C@H](O)C(=O)Nc1c(I)c(C(=O)NC(CO)CO)c(I)c(C(=O)NC(CO)CO)c1I
inactive: [1] | [2] | [3]

Oc1ccc(Cl)c2cccnc12
inactive: [1] | [2] | [3]

CN1C(CCl)Nc2cc(Cl)c(S(N)(=O)=O)cc2S1(=O)=O (configuration not stated)
inactive: [1] | [2]

C[C@H](CCC(=O)O)[C@H]1CC[C@H]2[C@@H]3C(=O)C[C@@H]4CC(=O)CC[C@]4(C)[C@H]3CC(=O)[C@]12C
inactive: [1] | [2] | [3]

CC(=O)OCC(=O)[C@@]1(O)CC[C@H]2[C@@H]3CCC4=CC(=O)C=C[C@]4(C)[C@H]3[C@@H](O)C[C@@]21C
inactive: [1] | [2] | [3]

COc1cc2c(cc1OC)C(C(C(=O)N(CCc1ccc(OC)c(OC)c1OC)CCc1ccc(OC)c(OC)c1OC)c1ccccc1)=NCC2 (configuration not stated)
inactive: [1] | [2] | [3]

O=c1[nH]c(=O)n([C@H]2C[C@H](O)[C@@H](CO)O2)cc1C(F)(F)F
inactive: [1] | [2] | [3]

C/C=C/c1ccc(OC)cc1
inactive: [1] | [2] | [3]

Oc1c(I)cc(Cl)c2cccnc12
inactive: [1] | [2] | [3]

CCOC(=O)[C@H](CCc1ccccc1)N[C@@H](C)C(=O)N1Cc2ccccc2C[C@H]1C(=O)O
inactive: [1] | [2] | [3]

Cc1cc2c(cc1CC(=O)c1sccc1S(=O)(=O)Nc1onc(C)c1Cl)OCO2
inactive: [1] | [2] | [3]

O=C(OCC(O)CO)c1ccccc1Nc1ccnc2cc(Cl)ccc12 (configuration not stated)
inactive: [1] | [2] | [3]

COc1cc(C(=S)N2CCOCC2)cc(OC)c1OC
inactive: [1] | [2] | [3]

CN(C)CC/C=C1\c2ccccc2Sc2ccc(Cl)cc21
inactive: [1] | [2] | [3]

CCOC(=O)c1cccc(N)c1
inactive: [1] | [2] | [3]

Cc1cc(O)c(C(C)C)cc1Cl
inactive: [1] | [2] | [3]

COc1cccc2c1C(=O)c1c(O)c3c(c(O)c1C2=O)C[C@@](O)(C(C)=O)C[C@@H]3O[C@H]1C[C@H](N)[C@H](O)[C@H](C)O1
inactive: [1]

O=c1ccc2ccccc2o1
inactive: [1] | [2] | [3]

COCc1c(C(C)C)nc(C(C)C)c(/C=C/[C@@H](O)C[C@@H](O)CC(=O)O)c1-c1ccc(F)cc1
inactive: [1] | [2]

COc1cc(/C=C/C(=O)O[C@H]2CC[C@]34C[C@]35CC[C@]3(C)[C@@H]([C@H](C)CCC=C(C)C)CC[C@@]3(C)[C@@H]5CC[C@H]4C2(C)C)ccc1O
inactive: [1] | [2] | [3] | [7]

CN1CCC[C@@H]1c1cccnc1
inactive: [1] | [2] | [3] | [7]

Clc1ccc2c(c1)CCc1cccnc1C2=C1CCNCC1
inactive: [1] | [2] | [3]
